This is a sample that favours compounds with a hit; in the whole collection about 3.8% have one here.
A549 tox – Nrf2 qHTS screen for inhibitors: counterscreen for cytotoxicity | A549 ARE-Fluc cells, CellTiter-Fluor viability, 18-24 h | Potency, µM (titrated, usually from 46 µM), inactives show at the highest dose activity change, negative = cytotoxicity, actives largely listed as inhibitors | hit rate 0.16% among 390,000; note: % is set by controls: 0 for no effect and ±100 for the full control effect
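A549 ARE-Fluc cells in 5% FBS OPTI-MEM, 5000 cells/well, rested 2 h then exposed to compounds in concentration-response for 18-24 h at 37 °C. Viability by CellTiter-Fluor fluorescence (Ex 405/Em 525) after 30 min; luciferase luminescence (BugLite, 15 min, RT) read afterwards.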
TGFb inhibitor – qHTS for Inhibitors of TGF-b; Potency, µM (top dose mostly 46.1 µM), inactives show top-dose activity, negative = inhibition, most hits filed as inhibitors; HepG2 CAGA-GFP TGF-b/SMAD3 reporter, GFP fluorescence, 18 h; TGF-beta stimulated, 500 pg/mL final; AID 588855, 2011; hit rate 1.2% among 410,000; note: % is set by controls: 0 for no effect and ±100 for the full control effect; nearly all actives have a fitted effect of over 65% in size
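TGF-beta reporter screen: HEPG2 CAGA-GFP, 1% FBS, 500 pg/mL TGF-beta final, 18 h; per-cell GFP summed per well; curves fitted and categorized by class.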
S2 tox – Viability Counterscreen for Primary qHTS for Inhibitors of ATXN expression. S2 cells (HEK-293 line with an ATXN2-luciferase reporter) viability, CellTiter-Fluor protease fluorescence, 24 h. Potency, µM (series often up to 56.7 µM), hits mostly cytotoxic. hit rate 0.49% among 400,000. AID 651635, 2014; note: nearly all actives have a fitted effect of over 40% in size
Nrf2 inh – Nrf2 qHTS screen for inhibitors; Potency, µM (top dose mostly 46 µM), for inactives: at the top dose activity change, negative = inhibition, usual class: inhibitors; hit rate 2.1% among 360,000; AID 504444, 2011; A549 ARE-Fluc reporter, luciferase luminescence, 18-24 h; note: % is set by controls: 0 for no effect and ±100 for the full control effect; nearly all actives have a fitted effect of over 60% in size
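Nrf2 function is reported as luminescence of an ARE-controlled luciferase in A549 cells. Compounds were tested at several concentrations, and a CellTiter-Fluor read on the same wells flagged cytotoxicity.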
HepG2 viability – qHTS for Inhibitors of TGF-b: Cytotox Counterscreen | HepG2 CAGA-GFP viability, ATP luminescence, 18 h | Potency, µM (doses to about 46.1 µM), inactives show top-dose activity change, negative = cytotoxicity, most hits filed as cytotoxic | hit rate 0.76% among 410,000
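CellTiter-Glo luminescence gave cytotoxicity after 18 hours at 37 degrees C. The cells were HepG2 CAGA-GFP in 1% FBS DMEM, stimulated with 500 pg/mL TGF-beta after compound addition. %Activity was normalised to no-cell wells (complete cell-killing) and DMSO (no toxicity), and curves were fitted and classified.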
ATXN2 expr inh – Primary qHTS for Inhibitors of ATXN expression. HEK-293 ATXN2-luciferase reporter, luminescence, 24 h. Potency, µM (series often up to 57 µM), without a hit: at the highest dose activity change, negative = inhibition, usual class: inhibitors. hit rate 0.72% among 360,000. AID 1745845, 2022; note: % is set by controls: 0 for no effect and ±100 for the full control effect; nearly all actives have a fitted effect of over 55% in size
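ATXN2-luciferase reporter cells (luciferase flanked by upstream and downstream ATXN2 gene portions) were treated 24 h at 37 °C with compounds at up to 57 uM. SteadyGlo luminescence gave expression; GF-AFC fluorescence gave viability.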
The depositor's hits bear a star; i = inactive; ? = inconclusive; / = no result shown; ! = not confirmed by another sample. Calls come from the whole dose curve; as a rule, active = well fitted curve in the direction sought with a large enough effect; inconclusive = small, poorly fitted or top-dose-only effect, or another doubt; inactive = no such curve, though single readings can be large; an effect the other way counts as inactive or inconclusive. Potency is the fitted concentration of half-maximal effect.

SMILES	A549 tox	TGFb inhibitor	S2 tox	Nrf2 inh	HepG2 viability	ATXN2 expr inh
Cc1cc(C2CCCCC2)n(O)c(=O)c1	1%	?	20µM*!	?	-24%	18µM*
CCN(CC)c1ccc(NC(=O)CC2Oc3ccccc3NC2=O)c(C)c1 (stereo unspecified)	-2%	?	i	-13%	-13%	-17%
Nc1ccccc1C#Cc1ccc([N+](=O)[O-])cc1	-1%	-10%	?	?	-41%	63%
COC(=O)C1=C[C@@H](C(=O)OC)C2C3=C(C(=O)[C@]2(C)NC(=O)c2ccccc2)[C@H](C)n2c(=O)n(C)c(=O)n2[C@@H]3C1 (stereo partly specified)	-6%	-2%	/	5%	-3%	/
CCOC(=O)N1CCN(c2ccncc2S(=O)(=O)N2CCCCC2)CC1	1%	-3%	i	-7%	6%	0%
CSc1ccc(/C=C/C(=O)OCC(=O)N2CCN(S(=O)(=O)c3ccc(C)cc3C)CC2)cc1	0%	-16%	i	5%	-8%	6%
COc1ccccc1C(NC(C)=O)c1cc(Cl)c2cccnc2c1O (stereo unspecified)	-12%	?	i	-5%	-20%	?
CC(=NNC(=S)SCc1ccccc1)c1ccccn1	-20%	?	?	?	-32%	?
COc1ccc2c(c1)-c1nc(-n3ncc(C(=O)N(C)C(C)c4ccon4)c3C3CC3)ncc1CC2 (stereo unspecified)	/	/	i	/	/	/
CN1CCN(/N=C/c2ccc(N(c3ccccc3)c3ccccc3)cc2)CC1	-18%	2µM*	/	?	4%	0.84µM*
COc1cccc(-n2nc(C(=O)N3CC(C)CC(C)C3)c3ccccc3c2=O)c1 (stereo unspecified)	-17%	2%	i	?	4%	-2%
CC(=O)c1cccc(NC(=O)c2sc(-n3nc(C)c(Cc4ccc5c(c4)OCO5)c3C)nc2C)c1	?	?	/	9.2µM*	-4%	/
O=[N+]([O-])c1cccc(-c2csc(N/N=C/c3cccc(O)c3)n2)c1	?	1%	?	18µM*	-1%	?

Bioassay records deposited in PubChem by National Center for Advancing Translational Sciences (NCATS).
